Many of the other results were omitted from the sample, so hits are more common in it than they were.
Marburg entry inh: Marburg virus entry inhibition; Marburg virus pseudotyped entry inhibition, cell reporter; Potency, µM (highest dose often 37.8 µM), for inactives: top-dose activity change, negative = inhibition, actives largely listed as inhibitors; AID 540276; 300,000 compounds, 1.8% hits; calls by dose curve; tested in HEK293 cells; further: potency means the concentration at half of the fitted maximal effect; on the % scale 0 is the no-effect control and ±100 the full control effect
LASV entry inh: Lassa virus entry inhibition. 300,000 compounds, 1.2% hits. Lassa virus pseudotype entry inhibition, cell reporter. Potency, µM (series often up to 37.9 µM), without a hit: at the highest dose activity change, negative = inhibition, usual class: inhibitors; calls by dose curve; tested in HEK293 cells; further: potency means the concentration at half of the fitted maximal effect; on the % scale 0 is the no-effect control and ±100 the full control effect; nearly all actives have a fitted effect of over 50% in size
VACV Venus inh: inhibitors of vaccinia virus (Venus reporter); Vaccinia virus Venus reporter expression, fluorescence; Potency, µM (top dose mostly 36.5 µM), for the others: top-dose activity change, negative = inhibition, most hits filed as inhibitors; 330,000 compounds, 0.46% hits; calls by dose curve; tested in A549 cells; further: potency means the concentration at half of the fitted maximal effect; on the % scale 0 is the no-effect control and ±100 the full control effect; nearly all actives have a fitted effect of over 30% in size
CHX counter: affects cycloheximide protein synthesis inhibition readout, counter-screen; cell reporter, cycloheximide protein synthesis inhibition counterscreen; max response, %; 300,000 compounds, 12% hits; in the data active means max response mostly above about 13%, no sharp cut-off; inactive means mostly below about 14%; further: read at 38.3 µM for the half of the compounds with a filed dose; 0% is about no effect
Shiga toxin inh: blocks Shiga toxin action in Vero cells. Vero cells, Shiga toxin protein synthesis inhibition reporter. inhibition, % at 38.7 µM. 290,000 compounds, 9.2% hits; in the data active means inhibition mostly above about 28%, no sharp cut-off; inactive means mostly below about 43%; further: 0% is about no effect
VACV mCherry inh: vaccinia inhibition (mCherry reporter). AID 720579. Potency, µM (top dose mostly 36.5 µM), for inactives: at the highest dose activity change, negative = inhibition, hits mostly inhibitors. 310,000 compounds, 0.63% hits. Vaccinia virus mCherry reporter infection, fluorescence; calls by dose curve; tested in A549 cells; further: potency means the concentration at half of the fitted maximal effect; on the % scale 0 is the no-effect control and ±100 the full control effect; nearly all actives have a fitted effect of over 35% in size
* marks the source's active call; other numbers are inactive results; i = inactive; ? = inconclusive; / = no result given; [ ] = dose if it differs, or a comment.

SMILES	Marburg entry inh	LASV entry inh	VACV Venus inh	CHX counter	Shiga toxin inh	VACV mCherry inh
Cc1ccccc1CNC(=O)CC1C(=O)NCCN1Cc1c(F)cccc1Cl (stereo not given)	6%[46.1 µM]	-20%[46.1 µM]	-8%	-2	-5	-11%
CCCCC(=O)Nc1ccc2c(c1)nc1n2CCOC1	-2%	4%	/	20*	89*	/
Cc1nc(Nc2cccc(O)c2)c2oc3ccccc3c2n1	/	/	/	42*	52*	/
CCn1cnc2sc(C(=O)Nc3ccc4c(c3)OCO4)c(C)c2c1=O	15%	?	-12%	38*	94*	/
COc1cccc(CO[C@H]2C=C[C@@H](c3ccccc3)O[C@H]2COC(C)=O)c1	8%[14.2 µM]	/	/	/	/	/
CCOc1ccccc1NC(=O)C1CCN(S(=O)(=O)c2ccc3[nH]c(=O)oc3c2)CC1	/	1%[46.1 µM]	-13%	/	/	-7%
Cc1ccc(NC(=O)N2CC3CCCN3c3ccccc32)cc1C (stereo not given)	?	?	-1%	/	/	4%
CCOc1ccc(NC(=O)Nc2cccc(C)n2)cc1	?	1%[46.1 µM]	-9%	28*	72*	-23%
CCCN(CCC)C(=O)CN1C(=O)CSc2ccc(S(=O)(=O)N3CCC(C)CC3)cc21	-15%[46.1 µM]	/	-13%	/	/	-14%
CC(=O)c1ccc(C(=O)N(Cc2cccnc2)c2nc3c(Cl)cccc3s2)cc1	/	?	-18%	/	/	-21%
CN1CCN(c2nc(-c3cc4ccccc4o3)cs2)CC1	?	?	-7%	48*	85*	i
Cc1ccc2nsnc2c1NC(=S)NC(=O)c1ccco1	-19%	-13%	-2%	-2	-15	-3%
Oc1ccc(/C=C/c2nc(-c3ccccc3O)n(-c3ccccc3)n2)cc1	?	12µM*	/	0	-34	/
Nc1nc(-c2cc3ccccc3o2)cs1	-10%	?	-17%	33*	98*	?
CCSc1nnc(NC(=O)CCn2c(=O)oc3ccccc32)s1	/	/	2%	-1	-15	-4%
CCc1ccc(C(=O)CSC2=C(C#N)C(c3ccco3)C(C(C)=O)=C(C)N2)cc1 (stereo not given)	3%	/	-5%	30*	32	-13%
CC(C)n1cnc2cc(NCc3ccco3)ccc21	?	24%	/	41*	72*	/
CCS(=O)(=O)N1Cc2ccccc2CC1C(=O)Nc1ccc(NC(C)=O)cc1 (stereo not given)	-13%	29%	1%	-1	2	3%
CNc1ccc2oc(C[C@H]3O[C@]4(CC[C@H]3C)O[C@H]([C@H](C)C(=O)c3ccc[nH]3)[C@H](C)C[C@H]4C)nc2c1C(=O)O	0.71µM*	/	/	/	/	/
Cc1cc(C)cc(NC(=O)CCc2c(C)nc3nc(CNC(=O)c4cccc(F)c4)nn3c2C)c1	2%[46.1 µM]	4%[46.1 µM]	5%	/	/	-2%
c1ccc(-n2ncc3c(NCc4ccc5c(c4)OCO5)ncnc32)cc1	?	18%[14.3 µM]	-7%	20*	42*	-5%
CN1CCC(C(=O)Nc2n[nH]c3nc(-c4ccc(O)cc4)c(Br)cc23)CC1	/	20µM*	/	/	/	/
Cc1[nH]n(-c2nc(-c3ccc(Cl)cc3)cs2)c(=O)c1N=Nc1ccc(O)cc1	?	11µM*	-15%	8	23	-15%
CC(=O)c1ccc[n+](CC(=O)NC(C)c2ccccc2)c1 (stereo not given)	-2%[46.1 µM]	21%[46.1 µM]	-7%	-7	-10	-2%
Cc1oc2ncn(CC(C)C)c(=O)c2c1C(=O)N1CCN(c2ccc(F)cc2)CC1	/	26%[46.1 µM]	-1%	/	/	-6%
SMILES	Marburg entry inh	LASV entry inh	VACV Venus inh	CHX counter	Shiga toxin inh	VACV mCherry inh
Cc1cccn2c(=O)c3cc(C(=O)NCc4ccco4)c(=N)n(CCc4ccccc4)c3nc12	?	21%[46.1 µM]	15%	17*	46*	i
CCOC(=O)c1sc2nc(C)cc(C)c2c1N	?	?	/	50*	78*	/
CNC(=O)CSc1nnc(C(C)C)n1C	-1%[46.1 µM]	1%	1%	-4	24	-4%
Cc1ccccc1NC(=O)Cc1ccccc1	?	4%	-10%	-2	-1	-11%
CCc1nnc(NC(=O)c2ccc(-c3ccc(Cl)cc3)o2)s1	23%	10%	8%	2	43	/
COc1ccc2nc3oc(C(=O)N4CC(C)CC(C)C4)cc3cc2c1 (stereo not given)	/	/	/	14	56*	/
Cc1ccnc(NC(=O)Nc2ccc3c(c2)OCO3)c1	?	?	-10%	27*	74*	-13%
